Laboratory results published in PubChem BioAssay AID1159580 (chemical genetic matrix, 2015).
Values joined by “and” are separate entries in the source; they are usually repeats but may differ in a detail not shown here. Equal entries are not always repeated. Screen size: about 5,500 compounds; about 2,000 (36%) were called active. Not shown: some 18% with an inconclusive outcome. No stated cut-off is given here; in the data, active means normalized growth mostly below about 0.91 (no sharp cut-off); inconclusive means no clear call, values can overlap the other calls; inactive means mostly above about 0.92. This is one part of the list.

Assay: chemical genetic growth profiling, strain panel (AID 1159580);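 further: tested at 20 µM; growth read once vehicle control cultures reached saturation at 30 °C; 1 = growth at the plate median or of vehicle wells; lower values mean less growth of the strain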
Conditions: S. cerevisiae deletion strains, growth OD

Measured: normalized growth

COc1cc(CNC(=O)CCCC/C=C/C(C)C)ccc1O
inactive: locus YAL013W, strain DEP1, active compounds read low 1.01 | locus YAL021C, strain ccr4, active compounds read low 0.971 | locus YAL026C, strain drs2, active compounds read low 0.994 | locus YAL030W, strain snc1, active compounds read low 0.987 | locus YBL061C, strain skt5, active compounds read low 0.99 | locus YBR009C, strain hhf1, active compounds read low 0.951 | locus YBR021W, strain FUR4, active compounds read low 0.978 | locus YBR023C, strain chs3, active compounds read low 0.975 | locus YBR171W, strain sec66, active compounds read low 0.979 | locus YBR229C, strain ROT2, active compounds read low 0.994 | locus YBR231C, strain swc5, active compounds read low 0.981 | locus YBR279W, strain paf1, active compounds read low 0.983 | locus YCL011C, strain gbp2, active compounds read low 0.979 | locus YCL016C, strain dcc1, active compounds read low 0.989 | locus YCL029C, strain bik1, active compounds read low 0.988 | locus YCL069W, strain vba3, active compounds read low 0.992 | locus YCR088W, strain abp1, active compounds read low 0.964 | locus YDL005C, strain med2, active compounds read low 0.965 | locus YDL035C, strain GPR1, active compounds read low 0.972 | locus YDL040C, strain nat1, active compounds read low 0.997 | locus YDL074C, strain BRE1, active compounds read low 0.979 | locus YDL101C, strain DUN1, active compounds read low 1.01 | locus YDL134C, strain PPH21, active compounds read low 1 | locus YDL185W, strain tfp1, active compounds read low 0.986 | locus YDL192W, strain arf1, active compounds read low 0.989 | locus YDR001C, strain nth1, active compounds read low 0.997 | locus YDR069C, strain doa4, active compounds read low 0.981 | locus YDR101C, strain arx1, active compounds read low 0.969 | locus YDR137W, strain rgp1, active compounds read low 0.997 | locus YDR159W, strain sac3, active compounds read low 0.999 | locus YDR162C, strain NBP2, active compounds read low 1.04 | locus YDR195W, strain ref2 0.959 | locus YDR297W, strain sur2, active compounds read low 0.973 | locus YDR318W, strain mcm21, active compounds read low 1 | locus YDR334W, strain swr1, active compounds read low 0.998 | locus YDR335W, strain msn5, active compounds read low 0.968 | locus YDR388W, active compounds read low 0.99 | locus YDR392W, strain spt3, active compounds read low 0.956 | locus YDR502C, strain sam2, active compounds read low 0.961 | locus YEL003W, strain gim4, active compounds read low 0.984 | locus YEL037C, strain rad23, active compounds read low 0.99 | locus YEL061C, strain CIN8 (second series), active compounds read low 0.983 | locus YEL061C, strain CIN8, active compounds read low 1.01 | locus YER015W, strain faa2, active compounds read low 1 | locus YER016W, strain bim1, active compounds read low 1.01 | locus YER110C, active compounds read low 0.969 | locus YER111C, strain swi4, active compounds read low 0.991 | locus YER155C, strain BEM2 (second series), active compounds read low 0.953 | locus YER155C, strain BEM2, active compounds read low 0.994 | locus YER167W, strain BCK2, active compounds read low 1.01 | locus YFR010W, strain ubp6, active compounds read low 0.973 | locus YGL078C, strain dbp3, active compounds read low 0.974 | locus YGL086W, strain mad1, active compounds read low 0.996 | locus YGL167C, strain pmr1, active compounds read low 0.988 | locus YGL173C, strain kem1, active compounds read low 0.978 | locus YGL227W, strain vid30, active compounds read low 0.975 | locus YGL240W, strain doc1, active compounds read low 0.975 | locus YGL248W, strain PDE1, active compounds read low 1.02 | locus YGL253W, strain hxk2, active compounds read low 0.987 | locus YGR135W, strain pre9, active compounds read low 0.991 | locus YGR252W, strain gcn5, active compounds read low 0.898 | locus YHR013C, strain ard1, active compounds read low 0.999 | locus YHR027C, strain rpn1, active compounds read low 0.984 | locus YHR030C, strain SLT2, active compounds read low 1.02 and 0.997 | locus YHR079C, strain IRE1 (second series), active compounds read low 1 | locus YHR079C, strain IRE1, active compounds read low 0.989 | locus YHR094C, strain hxt1, active compounds read low 0.981 | locus YHR129C, strain ARP1, active compounds read low 1.02 | locus YHR142W, strain chs7, active compounds read low 0.998 | locus YHR200W, strain rpn10, active compounds read low 1.01 | locus YIL066C, strain RNR3, active compounds read low 1.01 | locus YIL073C, strain SPO22, active compounds read low 0.972 | locus YIL125W, strain kgd1, active compounds read low 0.993 | locus YIR030C, strain dcg1, active compounds read low 0.986 | locus YJL092W, strain hpr5, active compounds read low 0.99 | locus YJL095W, strain BCK1 (second series), active compounds read low 0.986 | locus YJL095W, strain BCK1, active compounds read low 1.05 and 0.999 | locus YJL115W, strain asf1, active compounds read low 0.979 | locus YJL129C, strain trk1, active compounds read low 0.955 | locus YJL134W, strain LCB3, active compounds read low 1.01 | locus YJL154C, strain vps35, active compounds read low 0.98 | locus YJL164C, strain tpk1, active compounds read low 0.994 | locus YJL166W, strain qcr8, active compounds read low 0.973 | locus YJL168C, strain set2, active compounds read low 0.981 | locus YJL187C, strain SWE1 (second series), active compounds read low 1.01 | locus YJL187C, strain SWE1, active compounds read low 0.994
